From paper PMC7819943, “Rice protein-binding microarrays: a tool to detect cis-acting elements near promoter regions in rice”
Over roughly 68,000 sequences, “fluorescence intensity (a.u.)” has its median near 9,100; the highest 2% begin near 16,000. Shown is part of a subset that was picked to be rich in the highest values.

biological target: OsWRKY34 (Oryza sativa, UniProt Q0JBA9 1-250); assay: protein-binding microarray (RPBM); PBS, 2% BSA, 51.3 ng/ul salmon testes DNA, 50 uM zinc acetate, 200 nM TF, 25 C, 1 h; high values mean tight binding; details: protein: recombinant; tags: N-terminal polyhistidine and DsRed monomer fusion (pET32a); label: CyDye5-dUTP incorporated in the synthesized complementary strand; 3' TTTTT single-stranded linker to array surface; dsDNA, one strand shown
Summary of the method: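 A custom Agilent array was converted to double-stranded form by primer extension with Cy5-dUTP and blocked with 2% BSA. Protein at 200 nM in PBS with 2% BSA, salmon testes DNA and 50 µM zinc acetate was applied for 1 h at 25 °C, followed by washing. The proteins were polyhistidine–DsRed N-terminal fusions of transcription factors, expressed in E. coli BL21-CodonPlus and Ni–NTA-purified. The binding signal is per-feature fluorescence intensity (arbitrary units) from an Axon 4000B scanner.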

Chain of OsWRKY34 (Q0JBA9 entry or part of it): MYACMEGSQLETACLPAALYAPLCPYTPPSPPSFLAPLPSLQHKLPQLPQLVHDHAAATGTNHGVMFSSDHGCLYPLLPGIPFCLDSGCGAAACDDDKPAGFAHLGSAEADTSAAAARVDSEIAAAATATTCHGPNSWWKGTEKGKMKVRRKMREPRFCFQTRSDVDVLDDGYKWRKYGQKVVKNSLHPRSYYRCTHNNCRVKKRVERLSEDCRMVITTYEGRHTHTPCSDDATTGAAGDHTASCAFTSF

Row | Sequence | binding signal
1 | ATTTTGTGTTTTTGTGGTGGTAATATTGTTTTTGAGTTCTCGGAGTCACCTAGTGCAG | 9700 fluorescence intensity (a.u.)
2 | CGGGCGGATGAGGGGCGGCGATGGGCGGGCAAGGGGCGTGCGGAGTCACCTAGTGCAG | 12500 fluorescence intensity (a.u.)
3 | GGTAAAACATGTTGGATTTTATTTTGGTGGGATGTGCAATCGGAGTCACCTAGTGCAG | 9620 fluorescence intensity (a.u.)
4 | CGGGGATGGAGGTGGTGGTGAGGCTGGCGACGGCGGGCCGCGGAGTCACCTAGTGCAG | 12100 fluorescence intensity (a.u.)
5 | TGTCGCCATCGTATCACCGTCGCGTCGCCATCCCGTCGCCCGGAGTCACCTAGTGCAG | 8070 fluorescence intensity (a.u.)
6 | GCAACTTTTTTTCCAAATGTTTGGCATCTGGTGTGTCATCCGGAGTCACCTAGTGCAG | 8040 fluorescence intensity (a.u.)
7 | TATATATATATATATATATATATATATATATATATATATCCGGAGTCACCTAGTGCAG | 8650 fluorescence intensity (a.u.)
8 | CGTCGACGACGTCTCGATCGATCGGTGGTGGTGGTGGTGGCGGAGTCACCTAGTGCAG | 8540 fluorescence intensity (a.u.)
9 | ATCCCAAAATAATGTGTTCGGGTGGGCGGGCGGGAAATATCGGAGTCACCTAGTGCAG | 23000 fluorescence intensity (a.u.)
10 | TTATCAAATATTCCATCCGTCTTTTTTGATATTTTAATTTCGGAGTCACCTAGTGCAG | 9840 fluorescence intensity (a.u.)
11 | AGAGCTTAATTTGGTATGTGTGTGTATATATATATATATACGGAGTCACCTAGTGCAG | 8150 fluorescence intensity (a.u.)
12 | TCTTTTTTTTTTTCATTATTGTTTGAATATTGATTTCACACGGAGTCACCTAGTGCAG | 8780 fluorescence intensity (a.u.)
13 | CGCTGTTCAGACGTTGACTCTCGTTGTTTTTATAGTTTTTCGGAGTCACCTAGTGCAG | 14600 fluorescence intensity (a.u.)
14 | TTTTAAACATGTTTGACCGTTCGTCTTATTCAAAAAATTTCGGAGTCACCTAGTGCAG | 8310 fluorescence intensity (a.u.)
15 | ACTCTCTCCGTATTCGTATTTTAATGTATGACGCCGTTGACGGAGTCACCTAGTGCAG | 8550 fluorescence intensity (a.u.)
16 | CACCGCCATCTTCCTCTTCTTCTTCGTCGTCGTGGTTGGCCGGAGTCACCTAGTGCAG | 11100 fluorescence intensity (a.u.)
17 | TTTATTAAACCTAGTTAATCCATTGTTAGCAAATATTTAACGGAGTCACCTAGTGCAG | 23300 fluorescence intensity (a.u.)
18 | CATCTTTGTGGTTGTGTGGGTGTGTGTGTATATATATACCCGGAGTCACCTAGTGCAG | 8180 fluorescence intensity (a.u.)
19 | TTATACTCCCTCCGTTTCGAAATGTTTGACGCCGTTGACTCGGAGTCACCTAGTGCAG | 11400 fluorescence intensity (a.u.)
20 | TCGTGGGAAGGGCAAAGAAAAGACGGGGTGGTGGGCATCGCGGAGTCACCTAGTGCAG | 8420 fluorescence intensity (a.u.)
21 | TGACTTTTTAGCACATGTTTGACTGTTCGTCTTATTCAAACGGAGTCACCTAGTGCAG | 10200 fluorescence intensity (a.u.)

Row | Sequence | binding signal
22 | CAAAAACACTCCACATATTTTTCCTTTTAGTTACGTAATTCGGAGTCACCTAGTGCAG | 9500 fluorescence intensity (a.u.)
23 | GTTGGGCTTCCTTATTGGGTTGGGCTACCTGTCTGATTTTCGGAGTCACCTAGTGCAG | 16600 fluorescence intensity (a.u.)
24 | GTAGCCGCTTCCTGCCTTCCTTCCCCTTGCTCTTGCATTTCGGAGTCACCTAGTGCAG | 8340 fluorescence intensity (a.u.)
25 | TCTTTTTTCCATCCATCTTTTTTTCGCCGTTCTTTCCGGTCGGAGTCACCTAGTGCAG | 8220 fluorescence intensity (a.u.)
26 | GAGGCGGGTGATAGCGCGGTGGGGCGGTGGCGGCGGTGGACGGAGTCACCTAGTGCAG | 13000 fluorescence intensity (a.u.)
27 | GCCTTTTTCTTGCGTGTAGGTTGTTCTGTTGAGAGAAAGACGGAGTCACCTAGTGCAG | 17700 fluorescence intensity (a.u.)
28 | CCTTGGCAGTGGGGCGGAGGGGCGGTGTCGGTGCTGGCGGCGGAGTCACCTAGTGCAG | 13800 fluorescence intensity (a.u.)
29 | GCGAGTGAGGAGGGGCGGCGCGCGGTGGCCGGCGGGTGAGCGGAGTCACCTAGTGCAG | 8070 fluorescence intensity (a.u.)
30 | TTACCAAACTGAAAATAAAAATGTGTGTTTTTTTTAATATCGGAGTCACCTAGTGCAG | 9410 fluorescence intensity (a.u.)
31 | GTGGGGCGGTGGCTGCTGCATTGCATTGGGCGGGAGAGATCGGAGTCACCTAGTGCAG | 17200 fluorescence intensity (a.u.)
32 | ATGTATAACACTGTTGACTTTTTAAGATATATTTGATCATCGGAGTCACCTAGTGCAG | 15900 fluorescence intensity (a.u.)
33 | ATCGACCCTTGCGCGGACTCCGCTCTCTTGTTGACCACCTCGGAGTCACCTAGTGCAG | 14600 fluorescence intensity (a.u.)
34 | AGTTTTGTTTCTTTCCTGTTCACAGTTCACCTTTGCCTTTCGGAGTCACCTAGTGCAG | 12400 fluorescence intensity (a.u.)
35 | TTTTTCGCACGTTCTCTTTCGCCCTGTTTTTTTTGAAAGACGGAGTCACCTAGTGCAG | 13300 fluorescence intensity (a.u.)
36 | GGTTTCTTGGATTGGGCTGTGGCTGGCGTTGGTCGGAGGACGGAGTCACCTAGTGCAG | 19100 fluorescence intensity (a.u.)
37 | AATCTCCATCTTCTTGCTCGTACAACGTAAATACTCGTCTCGGAGTCACCTAGTGCAG | 8830 fluorescence intensity (a.u.)
38 | CTCTACTTCTAATGTTCCTTATTTTTTTTCCGAGTTTCTACGGAGTCACCTAGTGCAG | 9390 fluorescence intensity (a.u.)
39 | AGGGCGGTGGGGCGGCAAGGGACCAGATGGTGGGGCGGCACGGAGTCACCTAGTGCAG | 11100 fluorescence intensity (a.u.)
40 | ATCGTACCATTATTCAAAATTTTAAATAGTTACATGTTCACGGAGTCACCTAGTGCAG | 8120 fluorescence intensity (a.u.)
41 | ACACTCTGCTGCATCTCTTATCCCTTCATCTCGGTCTTAACGGAGTCACCTAGTGCAG | 16600 fluorescence intensity (a.u.)
42 | GCTTCTTCCGTTGCAATTCCATTCTCCTCTCTCTCCTGCTCGGAGTCACCTAGTGCAG | 11400 fluorescence intensity (a.u.)
